Conditions in all cases: mRNA level, 48 h; actives raise or lower the signal
Read-out in assay [1]: Lipase C (LIPC), LIPC (gene 3990)
Briefly: LTEA_HepaRG_LIPC: Life Technologies and Expression Analysis (LTEA) Assay for Lipase C (LIPC) using HepaRG (AID 2283514). Summed up: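 Differentiated human HepaRG cells in serum-free induction medium were exposed in duplicate for 48 h to eight concentrations (top 100 uM, half-log steps, 0.5% DMSO). LIPC mRNA was quantified by TaqMan qRT-PCR, normalized to ACTB, GAPDH and POLR2A, with bidirectional fitting versus DMSO.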

Read-out in assay [2]: Lipoprotein lipase (LPL), LPL (gene 4023)
Briefly: LTEA_HepaRG_LPL: Life Technologies and Expression Analysis (LTEA) Assay for Lipoprotein lipase (LPL) using HepaRG (AID 2283515). Summed up:
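Differentiated human HepaRG cells in serum-free induction medium were exposed in duplicate for 48 h to eight half-log concentrations (top 100 uM) in 0.5% DMSO. LPL mRNA was quantified by TaqMan qRT-PCR, normalized to ACTB, GAPDH and POLR2A.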

Read-out in assay [3]: MicroRNA 122 (MIR122), gene 406906
Briefly: LTEA_HepaRG_MIR122: Life Technologies and Expression Analysis (LTEA) Assay for MicroRNA 122 (MIR122) using HepaRG (AID 2283516). Also: the transcript read is the microRNA miR-122. The method, boiled down:
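Differentiated human HepaRG cells in serum-free induction medium exposed 48 h to 8 half-log concentrations from 100 uM in 0.5% DMSO, duplicate. MIR122 quantified by Fluidigm TaqMan qRT-PCR, normalised to ACTB, GAPDH, POLR2A; fold change fitted bidirectionally versus DMSO.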

Read-out in assay [4]: matrix metalloproteinase-10 (MMP10), MMP10 (gene 4319)
Briefly: LTEA_HepaRG_MMP10: Life Technologies and Expression Analysis (LTEA) Assay for matrix metalloproteinase-10 (MMP10) using HepaRG (AID 2283517). The method, boiled down: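 HepaRG, collagen I, ~100,000 cells/well; serum-free induction medium; 48 h exposure, duplicate, 8-pt half-log to 100 uM, 0.5% DMSO. Readout: TaqMan qRT-PCR, normalized to ACTB/GAPDH/POLR2A; bidirectional fit vs DMSO.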

Read-out in assay [5]: matrix metalloproteinase-3 (MMP3), MMP3 (gene 4314)
As to the kind of experiment: LTEA_HepaRG_MMP3: Life Technologies and Expression Analysis (LTEA) Assay for matrix metalloproteinase-3 (MMP3) using HepaRG (AID 2283519). The method, boiled down: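 Differentiated human HepaRG cells, plated 48 h on collagen I, were exposed in duplicate for 48 h in serum-free induction medium to eight half-log concentrations up to 100 uM in 0.5% DMSO. MMP3 mRNA was quantified by TaqMan qRT-PCR, normalised to ACTB, GAPDH and POLR2A.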

Read-out in assay [6]: Paternally Expressed 10 (PEG10), PEG10 (gene 23089)
Briefly: LTEA_HepaRG_PEG10: Life Technologies and Expression Analysis (LTEA) Assay for Paternally Expressed 10 (PEG10) using HepaRG (AID 2283520). The method, boiled down:
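Differentiated HepaRG cells exposed 48 h in serum-free induction medium to eight half-log concentrations topping at 100 uM, 0.5% DMSO, in duplicate. PEG10 mRNA quantified by TaqMan qRT-PCR, normalized to ACTB, GAPDH and POLR2A; bidirectional fit versus DMSO.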

Read-out in assay [7]: Phosphatase and tensin (PTEN), PTEN (gene 5728)
As to the kind of experiment: LTEA_HepaRG_PTEN: Life Technologies and Expression Analysis (LTEA) Assay for Phosphatase and tensin (PTEN) using HepaRG (AID 2283523). Summed up: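 Differentiated human HepaRG cells, plated 48 h then switched to serum-free induction medium, were exposed in duplicate for 48 h to eight half-log concentrations up to 100 uM in 0.5% DMSO. PTEN mRNA measured by TaqMan qRT-PCR, normalized to ACTB/GAPDH/POLR2A, bidirectional fit versus DMSO.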

Read-out in assay [8]: solute carrier (SLC22A1), SLC22A1 (gene 6580)
As to the kind of experiment: LTEA_HepaRG_SLC22A1: Life Technologies and Expression Analysis (LTEA) Assay for solute carrier (SLC22A1) using HepaRG (AID 2283524). The method, boiled down: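 Human HepaRG cells were plated 48 h, switched to serum-free induction medium, then exposed in duplicate for 48 h to 8-point half-log series from 100 uM in 0.5% DMSO. SLC22A1 mRNA measured by qRT-PCR, normalized to ACTB/GAPDH/POLR2A, fitted bidirectionally versus DMSO.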

The source made the active and inactive calls. The calls were made as follows: active = hit-call score of the fitted dose curve at least 0.9, where 1 is the maximum; inactive = score below 0.9.

Regarding `Cc1ccc(N)cc1N`, the molecule was called inactive in assay [1], in assay [2], in assay [3], in assay [4], in assay [5] and in assay [6]. Moreover, the outcome in assay [7] and in assay [8] was inactive.
As to `c1nc[nH]n1`, the molecule was called inactive in assay [1], in assay [2], in assay [3], in assay [6], in assay [7] and in assay [8]. For the same molecule, the AC50 (commonly the concentration at which the activity in the assay is half-maximal) in assay [4] was 15.8 µM (active); in assay [5], 0.0899 µM (active).
Take `CCNc1nc(Cl)nc(NC(C)(C)C)n1`: the result in assay [1], in assay [2], in assay [3], in assay [4], in assay [5] and in assay [7] was inactive. For the same molecule, in assay [8], the result was inactive. In addition, the concentration at half-maximal activity (AC50) in assay [6] is 17.4 µM (active).
With `Nc1ccc(Cl)cc1`, the outcome in assay [1], in assay [2], in assay [3], in assay [4], in assay [5] and in assay [6] was inactive. The molecule was classed as inactive in assay [7] and in assay [8].
As to `CCC1(c2ccccc2)C(=O)N=C(O)NC1=O` (stereo unspecified), the molecule was called inactive in assay [1], in assay [2], in assay [3], in assay [4], in assay [5] and in assay [6]. For the same molecule, the result in assay [7] and in assay [8] was inactive.
In the case of `[N-]=[N+]=[N-]`, the results for the AC50 in assay [1] and in assay [2] were 81.1 µM (active) and 72.3 µM (active), respectively. Moreover, the call in assay [3], in assay [4], in assay [5], in assay [6], in assay [7] and in assay [8] was inactive.
Take `O=C(O)C1C(C(=O)O)C2(Cl)C(Cl)=C(Cl)C1(Cl)C2(Cl)Cl` (stereo unspecified): the call in assay [1], in assay [2], in assay [3], in assay [4], in assay [5] and in assay [6] was inactive. Further, the result in assay [7] and in assay [8] was inactive.
As to `Cc1ccc([N+](=O)[O-])cc1C`, the molecule was classed as inactive in assay [1], in assay [2], in assay [3], in assay [4], in assay [5] and in assay [6]. Besides, the molecule was called inactive in assay [7] and in assay [8].
Consider `CCC(C)(C)c1ccc(O)cc1`, for which the molecule was classed as inactive in assay [1], in assay [2], in assay [3], in assay [4], in assay [5] and in assay [6]. Further, the outcome in assay [7] and in assay [8] was inactive.
In the case of `ClC(Cl)(Cl)c1ccccc1`, the molecule was classed as inactive in assay [1], in assay [2], in assay [3], in assay [4], in assay [5] and in assay [6]. The molecule was called inactive in assay [7] and in assay [8].
`Nc1ccc2ccccc2c1`: the call in assay [1], in assay [2], in assay [3], in assay [4], in assay [5] and in assay [6] was inactive. The outcome in assay [7] and in assay [8] was inactive.
Turning to `O=P(Oc1ccccc1)(Oc1ccccc1)Oc1ccccc1`, the molecule was classed as inactive in assay [1], in assay [2], in assay [3], in assay [4], in assay [5] and in assay [6]. Besides, in assay [7], the molecule was called inactive. For the same molecule, the AC50 in assay [8] was 50 µM (active).
Consider `c1ccc(OP(Oc2ccccc2)Oc2ccccc2)cc1`, for which the outcome in assay [1], in assay [2], in assay [3], in assay [4], in assay [5] and in assay [6] was inactive. Besides, the molecule was called inactive in assay [7] and in assay [8].
In the case of `O=[N+]([O-])c1ccc(Cl)c(Cl)c1`, the molecule was called inactive in assay [1], in assay [2], in assay [3], in assay [4], in assay [5] and in assay [6]. For the same molecule, the molecule was classed as inactive in assay [7] and in assay [8].
On to `CC(Cc1ccc(OCC(=O)O)cc1)NCC(O)c1csc(C(F)(F)F)n1` (stereo unspecified), for which the result in assay [1], in assay [2], in assay [3], in assay [4], in assay [5] and in assay [7] was inactive. Further, in assay [8], the molecule was called inactive. The concentration at half-maximal activity (AC50) in assay [6] is 0.0862 µM (active).
In the case of `CCCN(CCC)c1c([N+](=O)[O-])cc(C(C)C)cc1[N+](=O)[O-]`, the molecule was called inactive in assay [1], in assay [3], in assay [4], in assay [5] and in assay [7]. In addition, the AC50 in assay [2] is 12.5 µM (active); in assay [6], 43.3 µM (active); in assay [8], 77.4 µM (active).
`COCCOCCO`: the call in assay [1], in assay [2], in assay [3], in assay [4], in assay [5] and in assay [6] was inactive. In addition, the result in assay [7] and in assay [8] was inactive.
For `c1ccc2c(c1)Nc1ccccc1S2`, the result in assay [1], in assay [3], in assay [4], in assay [5], in assay [7] and in assay [8] was inactive. In addition, the AC50 in assay [2] is 65 µM (active); in assay [6], 77.1 µM (active).
As for `CN(C)C(=O)Cl`, the call in assay [1], in assay [2], in assay [3], in assay [4], in assay [5] and in assay [6] was inactive. The molecule was called inactive in assay [7] and in assay [8].
With `CCOP(=S)(OCC)SCSCC`, the molecule was classed as inactive in assay [1], in assay [2], in assay [3], in assay [4], in assay [5] and in assay [6]. Besides, the molecule was called inactive in assay [7] and in assay [8].
On to `Cc1ccc(O)cc1C`, for which the call in assay [1], in assay [2], in assay [3], in assay [4], in assay [5] and in assay [6] was inactive. Further, the molecule was classed as inactive in assay [7] and in assay [8].
Turning to `CCCCc1ccccc1`, the call in assay [1], in assay [2], in assay [3], in assay [4], in assay [5] and in assay [6] was inactive. Besides, the outcome in assay [7] and in assay [8] was inactive.

For the origin of these results see PubChem BioAssay (EPA / NIEHS).
